Several values for one entry are separate records, joined by “and”; a condition that tells them apart may be missing. Identical values can stand only once. In all, about 5,500 compounds went through this assay and about 2,000 (36%) were called active. Another 18% or so got no clear call; they are omitted. No stated cut-off is given here; in the data, active means normalized growth mostly below about 0.91 (no sharp cut-off); inconclusive means no clear call, values can overlap the other calls; inactive means mostly above about 0.92. Some of the results follow.
Assay: chemical genetic growth profiling, strain panel (AID 1159580);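 further: tested at 20 µM; growth read once vehicle control cultures reached saturation at 30 °C; 1 = growth at the plate median or of vehicle wells; lower values mean less growth of the strain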
Conditions: S. cerevisiae deletion strains, growth OD

Measured: normalized growth

NCCC(=O)N[C@@H](Cc1cnc[nH]1)C(=O)O
inactive: locus YAL021C, strain ccr4, active compounds read low 0.997 | locus YAL026C, strain drs2, active compounds read low 1.01 | locus YAL030W, strain snc1, active compounds read low 1.01 | locus YBL061C, strain skt5, active compounds read low 1.01 | locus YBR009C, strain hhf1, active compounds read low 1.01 | locus YBR021W, strain FUR4, active compounds read low 1.06 | locus YBR023C, strain chs3, active compounds read low 1 | locus YBR171W, strain sec66, active compounds read low 1.02 | locus YBR229C, strain ROT2, active compounds read low 0.993 | locus YBR231C, strain swc5, active compounds read low 1.01 | locus YBR279W, strain paf1, active compounds read low 1.01 | locus YCL011C, strain gbp2, active compounds read low 1.01 | locus YCL016C, strain dcc1, active compounds read low 1.01 | locus YCL029C, strain bik1, active compounds read low 0.967 | locus YCL061C, strain MRC1, active compounds read low 1.01 | locus YCL069W, strain vba3, active compounds read low 1.01 | locus YCR088W, strain abp1, active compounds read low 1.01 | locus YDL005C, strain med2, active compounds read low 1.01 | locus YDL035C, strain GPR1, active compounds read low 0.997 | locus YDL040C, strain nat1, active compounds read low 0.998 | locus YDL074C, strain BRE1, active compounds read low 1.01 | locus YDL101C, strain DUN1, active compounds read low 0.994 | locus YDL134C, strain PPH21, active compounds read low 1.04 | locus YDL185W, strain tfp1, active compounds read low 0.957 | locus YDL192W, strain arf1, active compounds read low 0.98 | locus YDR001C, strain nth1, active compounds read low 1.01 | locus YDR069C, strain doa4, active compounds read low 1.01 | locus YDR101C, strain arx1, active compounds read low 0.99 | locus YDR137W, strain rgp1, active compounds read low 1.01 | locus YDR159W, strain sac3, active compounds read low 1.02 | locus YDR162C, strain NBP2, active compounds read low 1.03 | locus YDR195W, strain ref2 0.978 | locus YDR297W, strain sur2, active compounds read low 1.01 | locus YDR318W, strain mcm21, active compounds read low 0.986 | locus YDR334W, strain swr1, active compounds read low 1.01 | locus YDR335W, strain msn5, active compounds read low 1.01 | locus YDR388W, active compounds read low 0.979 | locus YDR392W, strain spt3, active compounds read low 1.03 | locus YDR502C, strain sam2, active compounds read low 0.997 | locus YEL003W, strain gim4, active compounds read low 1.02 | locus YEL037C, strain rad23, active compounds read low 1.01 | locus YEL061C, strain CIN8 (second series), active compounds read low 1.01 | locus YEL061C, strain CIN8, active compounds read low 0.997 | locus YER015W, strain faa2, active compounds read low 1.01 | locus YER016W, strain bim1, active compounds read low 1 | locus YER110C, active compounds read low 0.972 | locus YER111C, strain swi4, active compounds read low 0.992 | locus YER155C, strain BEM2 (second series), active compounds read low 1.03 | locus YER155C, strain BEM2, active compounds read low 0.999 | locus YER167W, strain BCK2, active compounds read low 0.99 | locus YFR010W, strain ubp6, active compounds read low 1.02 | locus YGL078C, strain dbp3, active compounds read low 0.999 | locus YGL086W, strain mad1, active compounds read low 1 | locus YGL167C, strain pmr1, active compounds read low 1.01 | locus YGL173C, strain kem1, active compounds read low 1.01 | locus YGL227W, strain vid30, active compounds read low 1.01 | locus YGL240W, strain doc1, active compounds read low 1.01 | locus YGL248W, strain PDE1, active compounds read low 1 | locus YGL253W, strain hxk2, active compounds read low 1.02 | locus YGR135W, strain pre9, active compounds read low 0.977 | locus YGR229C, strain SMI1, active compounds read low 1.02 | locus YGR252W, strain gcn5, active compounds read low 1.05 | locus YHR013C, strain ard1, active compounds read low 1.04 | locus YHR027C, strain rpn1, active compounds read low 1.02 | locus YHR030C, strain SLT2, active compounds read low 0.983 and 1.01 | locus YHR079C, strain IRE1 (second series), active compounds read low 0.979 | locus YHR079C, strain IRE1, active compounds read low 1.02 | locus YHR094C, strain hxt1, active compounds read low 0.987 | locus YHR129C, strain ARP1, active compounds read low 0.994 | locus YHR142W, strain chs7, active compounds read low 1.03 | locus YHR200W, strain rpn10, active compounds read low 0.986 | locus YIL066C, strain RNR3, active compounds read low 1.01 | locus YIL073C, strain SPO22, active compounds read low 0.942 | locus YIL125W, strain kgd1, active compounds read low 0.975 | locus YIR030C, strain dcg1, active compounds read low 0.983 | locus YJL092W, strain hpr5, active compounds read low 1.01 | locus YJL095W, strain BCK1 (second series), active compounds read low 1.02 | locus YJL095W, strain BCK1, active compounds read low 1.02 and 1.01 | locus YJL115W, strain asf1, active compounds read low 1.02 | locus YJL129C, strain trk1, active compounds read low 1.02 | locus YJL134W, strain LCB3, active compounds read low 0.988 | locus YJL154C, strain vps35, active compounds read low 1.01 | locus YJL164C, strain tpk1, active compounds read low 1.01 | locus YJL166W, strain qcr8, active compounds read low 1.01 | locus YJL168C, strain set2, active compounds read low 0.985 | locus YJL187C, strain SWE1 (second series), active compounds read low 0.999 | locus YJL187C, strain SWE1, active compounds read low 1 | locus YJR043C, strain POL32, active compounds read low 1.02 | locus YJR066W, strain TOR1, active compounds read low 0.968 | locus YKL009W, strain mrt4, active compounds read low 0.94 | locus YKL068W, active compounds read low 0.978 | locus YKL085W, strain MDH1 (second series), active compounds read low 0.975 | locus YKL085W, strain MDH1, active compounds read low 0.975 | locus YKL160W, strain elf1, active compounds read low 1.01 | locus YKL190W, strain CNB1, active compounds read low 0.991 | locus YKR001C, strain vps1, active compounds read low 1.02 | locus YKR026C, strain gcn3, active compounds read low 1.01 | locus YKR091W, strain srl3, active compounds read low 1.01 | locus YLL001W, strain dnm1, active compounds read low 1 | locus YLL026W, active compounds read low 1.01 | locus YLL041C, strain sdh2, active compounds read low 1.01 | locus YLR027C, strain aat2, active compounds read low 0.997 | locus YLR039C, strain RIC1, active compounds read low 1.01 | locus YLR058C, strain SHM2, active compounds read low 0.987 | locus YLR102C, strain apc9, active compounds read low 0.991 | locus YLR113W, strain HOG1, active compounds read low 0.985 | locus YLR221C, strain rsa3, active compounds read low 1.01 | locus YLR258W, strain gsy2, active compounds read low 1.02 | locus YLR262C, strain YPT6 (second series), active compounds read low 1.02 | locus YLR262C, strain YPT6, active compounds read low 0.93 | locus YLR268W, strain sec22, active compounds read low 0.982 | locus YLR320W, strain mms22, active compounds read low 1.02 | locus YLR330W, strain CHS5, active compounds read low 0.983 | locus YLR342W, strain FKS1 (second series), active compounds read low 1.01 | locus YLR342W, strain FKS1, active compounds read low 1.02 | locus YLR357W, strain rsc2, active compounds read low 1.03 | locus YLR370C, strain arc18, active compounds read low 1.01 | locus YLR371W, strain rom2, active compounds read low 0.978 | locus YLR384C, strain iki3, active compounds read low 1.02 | locus YLR418C, strain cdc73, active compounds read low 1 | locus YML016C, strain PPZ1, active compounds read low 0.992 | locus YML032C, strain rad52, active compounds read low 0.976 | locus YML120C, strain ndi1, active compounds read low 1.01 | locus YML124C, strain tub3, active compounds read low 0.986 | locus YMR058W, strain fet3, active compounds read low 1.02 | locus YMR078C, strain ctf18, active compounds read low 0.984 | locus YMR125W, strain sto1, active compounds read low 1.01 | locus YMR129W, active compounds read low 1.01 | locus YMR205C, strain PFK2, active compounds read low 1.01 | locus YMR223W, strain ubp8, active compounds read low 0.979 | locus YMR231W, strain pep5, active compounds read low 0.985 | locus YMR307W, strain GAS1, active compounds read low 1.08 | locus YNL067W, strain RPL9B, active compounds read low 1.01 | locus YNL071W, strain lat1, active compounds read low 1.01 | locus YNL128W, strain TEP1, active compounds read low 0.989 | locus YNL153C, strain GIM3, active compounds read low 1.02 | locus YNL183C, strain NPR1, active compounds read low 0.983 | locus YNL209W, strain ssb2, active compounds read low 1 | locus YNL233W, strain BNI4, active compounds read low 1.03 | locus YNL248C, strain rpa49, active compounds read low 1.02 | locus YNL250W, strain rad50, active compounds read low 0.97 | locus YNL271C, strain bni1, active compounds read low 0.988 | locus YNL298W, strain CLA4, active compounds read low 0.996 | locus YNL307C, strain MCK1, active compounds read low 0.984 | locus YNL322C, strain KRE1 (second series), active compounds read low 1.02 | locus YNL322C, strain KRE1, active compounds read low 0.994 | locus YNR049C, strain mso1, active compounds read low 1.01 | locus YNR052C, strain pop2, active compounds read low 0.982 | locus YOL012C, strain htz1 0.915 | locus YOL147C, strain pex11, active compounds read low 0.993 | locus YOR001W, strain rrp6, active compounds read low 1.01 | locus YOR061W, strain CKA2, active compounds read low 0.99 | locus YOR069W, strain VPS5, active compounds read low 0.993 | locus YOR070C, strain gyp1, active compounds read low 1.02 | locus YOR080W, strain dia2, active compounds read low 1 | locus YOR083W, strain WHI5, active compounds read low 1.02 | locus YOR106W, strain vam3, active compounds read low 1.03 | locus YOR136W, strain idh2, active compounds read low 0.99 | locus YOR144C, strain elg1, active compounds read low 1.01 | locus YOR184W, strain ser1, active compounds read low 1.01 | locus YOR231W, strain MKK1, active compounds read low 1.02 | locus YOR265W, strain rbl2, active compounds read low 0.999 | locus YOR270C, strain vph1, active compounds read low 1.08 | locus YOR290C, strain snf2, active compounds read low 1.02 | locus YOR316C, strain cot1, active compounds read low 0.983 | locus YPL051W, strain arl3, active compounds read low 1.01 | locus YPL055C, strain LGE1, active compounds read low 1.03 | locus YPL078C, strain atp4, active compounds read low 1.01 | locus YPL106C, strain sse1, active compounds read low 1.02 | locus YPL240C, strain hsp82, active compounds read low 1.01 | locus YPL241C, strain CIN2, active compounds read low 0.996 | locus YPL256C, strain CLN2, active compounds read low 1.04 | locus YPR119W, strain clb2, active compounds read low 0.984 | locus YPR141C, strain kar3, active compounds read low 0.973 | locus YPR163C, strain tif3, active compounds read low 0.975 | locus YPR167C, strain met16, active compounds read low 1.01 | strain wtn01, active compounds read low 0.999

— PubChem BioAssay AID1159580 (chemical genetic matrix, 2015)
